High-throughput results: PubChem, several laboratories
NCOA1 inh – SRC1 coactivator transcriptional activity inhibitors, primary screen, cell-based, luminescence | Nuclear receptor coactivator 1 (Homo sapiens), Q15788 | HEK293 GAL4-SRC1 luciferase reporter | AID 588354, 2011 | inhibition, % at 3.6 µM | 360,000 compounds, 0.12% hits;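 active = inhibition above the campaign mean plus 3 SD, with each screening campaign given its own cutoff, cut at about 60% in these data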
Efflux pump mplx – inhibitors of Candida efflux pumps in yeast, primary screen, S. cerevisiae, Nile Red, multiplex. S. cerevisiae Candida pump triplex. inhibition, % at 10 µM. 330,000 compounds, 0.44% hits. AID 485275, 2010;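 active = plate passing quality check with inhibition over a set limit, or well fluorescence over plate mean plus 4 SD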;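 also: Nile Red retained in pooled yeast measured as flow cytometry median fluorescence; higher means more Nile Red kept so more efflux inhibition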
NR2F2 inh – NR2F2 transcriptional activity inhibitors, primary screen, cell-based, luciferase reporter, HEK293T, luminescence | 370,000 compounds, 0.7% hits | HEK293T NGFI-A luciferase reporter | inhibition, % at 8.6 µM | COUP transcription factor 2 (Homo sapiens), P24468 | AID 686940, 2013;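 active = inhibition above a per-plate cutoff, mean inhibition of test wells between control levels plus 3 SD, cut at about 38% in these data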;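 also: cells cotransfected with COUP-TFII expression vector driving the NGFI-A reporter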
Target sequence (P24468 whole entry, looked up): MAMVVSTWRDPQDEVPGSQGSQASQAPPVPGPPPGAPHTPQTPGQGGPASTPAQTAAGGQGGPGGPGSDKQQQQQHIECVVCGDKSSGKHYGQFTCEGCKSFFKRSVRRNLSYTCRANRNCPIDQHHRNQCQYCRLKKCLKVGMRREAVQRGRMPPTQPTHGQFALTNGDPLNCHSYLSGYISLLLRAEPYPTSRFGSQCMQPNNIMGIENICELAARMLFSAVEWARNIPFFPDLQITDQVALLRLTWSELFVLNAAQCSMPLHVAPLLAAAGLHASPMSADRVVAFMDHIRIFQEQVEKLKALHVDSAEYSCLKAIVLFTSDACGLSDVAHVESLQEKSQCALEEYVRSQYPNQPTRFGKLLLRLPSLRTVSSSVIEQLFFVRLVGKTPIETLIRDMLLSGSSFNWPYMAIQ
NR5A2 inv ag – LRH-1 (NR5A2) inverse agonists, primary screen, cell-based, luminescence, HEK293T, StAR-luciferase reporter; Nuclear receptor subfamily 5 group A member 2 (Homo sapiens), O00482; LRH-1 transfected, 24 h; inhibition, % at 3.6 µM; 360,000 compounds, 0.13% hits; AID 602396, 2012;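 active = inhibition above the mean inhibition of all tested compounds plus 3 SD, cut at about 73% in these data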
NCOA3 inh – SRC3 coactivator transcriptional activity inhibitors, primary screen, cell-based, luminescence; Nuclear receptor coactivator 3 (Homo sapiens), Q9Y6Q9; HEK293 GAL4-SRC3 luciferase reporter; inhibition, % at 3.6 µM; 360,000 compounds, 0.17% hits;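 active = inhibition above a per-campaign cutoff, the mean of all compounds plus 3 SD, cut at about 60% in these data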;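 also: higher means less SRC3-driven luciferase light from the GAL4 reporter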
NCOA2 inhibitor – inhibition of GAL4-SRC2 driven luciferase reporter, primary screen, SRC2 inhibitor project, cell-based, luminescence | Nuclear receptor coactivator 2 (Homo sapiens), Q15596 | HEK293 GAL4-SRC2 luciferase reporter | inhibition, % at 9 µM | 370,000 compounds, 0.17% hits;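 active = inhibition above the mean inhibition of all tested compounds plus 3 SD, set per campaign, cut at about 52% in these data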
Yeast cmpd fluor – counter-screen for efflux pump inhibitors: compound fluorescence; shares compounds with Efflux pump mplx; 1,700 compounds, 4% hits; AID 588517; S. cerevisiae AD/pABC3, flow cytometry; fluorescence ratio to DMSO, % at 10 µM;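 active = fluorescence ratio to DMSO above its plate's cutoff, the plate mean ratio plus 5 SD, cut at about 210% in these data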;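 also: unstained yeast with no Nile Red so the signal is compound autofluorescence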
Mdr1 pump inh – inhibitors of Candida albicans Mdr1 efflux, confirmation, flow cytometry, singleplex, Cherry Pick1 set; S. cerevisiae AD/CaMDR1, Nile Red efflux; inhibition, % at 10 µM; 1,700 compounds, 1% hits; shares compounds with Efflux pump mplx; in the data active = inhibition above about 26%;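 also: higher means more Nile Red retained so more efflux inhibition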
Cdr2 pump inh – inhibitors of Candida albicans Cdr2 efflux pump, confirmation, S. cerevisiae AD/CaCDR2, flow cytometry, cherry pick 1, singleplex; shares compounds with Efflux pump mplx; Nile Red retention; Nile Red retention ratio vs DMSO, % at 10 µM; 1,700 compounds, 4% hits; AID 588520, 2011; in the data active = Nile Red retention ratio vs DMSO above about 190%;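 also: higher ratio means more blocking of Cdr2 efflux of the dye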
CaCdr1 efflux inh – inhibitors of Candida albicans Cdr1 efflux pump, confirmation, S. cerevisiae AD/CaCDR1, flow cytometry, cherry pick 1, singleplex; 1,700 compounds, 1% hits; shares compounds with Efflux pump mplx; Nile Red efflux; AID 588522, 2011; inhibition, % at 10 µM;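 active = inhibition above the screen-wide mean plus twice its standard deviation, cut at about 32% in these data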
Numbers stand for hits; . = inactive; / = no result shown. Rows were chosen to be rich in hits. Some 1.2% of all compounds tested hit in one or more screens of this group.

SMILES	NCOA1 inh	Efflux pump mplx	NR2F2 inh	NR5A2 inv ag	NCOA3 inh	NCOA2 inhibitor	Yeast cmpd fluor	Mdr1 pump inh	Cdr2 pump inh	CaCdr1 efflux inh
O=C(OCCN1C(=O)c2cccc3c(N4CCOCC4)ccc(c23)C1=O)c1ccc(Cl)cc1Cl	.	.	.	.	.	.	/	/	/	/
COC(=O)c1nc(N)sc1C(C)C	.	.	.	.	.	.	/	/	/	/
COc1ccc(C(=O)C2CCN(CC(=O)Nc3ccc(C)cc3)CC2)cc1	.	.	.	.	.	.	/	/	/	/
COc1ccc(NC(=O)/C(C#N)=C\c2ccc(Br)o2)cc1	.	.	.	.	.	.	/	/	/	/
Cc1cccc(NC(=O)c2cc3cc([N+](=O)[O-])ccc3s2)n1	.	1.1	.	.	.	.	.	.	.	.
O=C(NCCN1CCOCC1)c1ccc(NC(=O)c2ccc(Br)o2)cc1	/	/	.	.	/	.	/	/	/	/
O=C(Nc1ccc(CN2CCOCC2)cc1)c1ccc(Br)o1	.	1.7	.	.	.	.	.	.	.	.
CC(C)(C)SCCNC(=O)/C=C/c1ccc(F)cc1	.	.	.	.	.	.	/	/	/	/
CC(C)c1ccc(C(=O)NC(=S)Nc2ccc3[nH]c(=O)[nH]c3c2)cc1	.	.	.	.	.	.	.	.	.	.
CSc1ccc(CN(C)CC(=O)Nc2cccc(Br)c2)cc1	.	9.7	.	.	.	.	.	.	.	.
CC(C)NCCCOc1ccc(Cl)cc1Br	.	1.3	.	.	.	.	.	.	.	.
O=C(COCC(=O)N/N=C/c1ccc(F)cc1)N/N=C/c1ccc(F)cc1	.	1.8	.	.	.	.	.	.	.	.
Cc1ccc(-c2c3c([nH]c(=S)c2C#N)CCCC3)o1	.	0.6	.	.	.	.	.	.	.	.
CCOc1cc(S(=O)(=O)NCc2cccs2)ccc1Cl	.	.	.	.	.	.	/	/	/	/
Nc1ccn(CC(=O)NCCc2ccccn2)c(=O)n1	.	2.8	.	.	.	.	.	.	.	.
N#C/C(=C\c1ccc([N+](=O)[O-])o1)C(=O)Nc1ccc(F)cc1	.	1.6	.	.	.	.	275	.	.	.
COc1ccc(Cl)cc1NC(=O)CN1CCCCCC1	.	.	.	.	.	.	/	/	/	/
COc1ccc2c(Cl)c(C(=O)NC3CCS(=O)(=O)C3)sc2c1 (centres undefined)	.	.	.	.	.	.	/	/	/	/
O=C(CSc1nnc(-c2ccncc2)n1CC1CCCO1)Nc1ccccc1Cl (centres undefined)	.	0.5	.	.	.	.	.	.	.	.
Cc1ccccc1CN1CCC(n2nccc2NC(=O)CCCc2ccccc2)CC1	.	1.5	.	.	.	.	.	.	.	.
CCN1C(=O)[C@H]2[C@@H](c3ccc(-c4cccc(Cl)c4)cc3)N3CCCC[C@@]3(C(=O)OC)[C@H]2C1=O	.	0.7	.	.	.	.	.	.	.	.
COC(=O)c1cc(Br)c(=O)n(-c2cccc(F)c2)c1	.	.	.	.	.	.	/	/	/	/
O=C(CCCc1nc(-c2ccccc2Cl)no1)N1CCOCC1	.	.	.	.	.	.	/	/	/	/
O=C(NCc1cccc(Cl)c1)NC(=O)c1csc([N+](=O)[O-])c1	.	0.9	.	.	.	.	.	.	.	.
CCOC(=O)CC(=O)c1cc(OC)c(OC)c(OC)c1	.	0.8	.	.	.	.	.	.	.	.
SMILES	NCOA1 inh	Efflux pump mplx	NR2F2 inh	NR5A2 inv ag	NCOA3 inh	NCOA2 inhibitor	Yeast cmpd fluor	Mdr1 pump inh	Cdr2 pump inh	CaCdr1 efflux inh
COc1cc(OC)c(C2C(C(=O)Nc3ccc(C)cc3C)=C(C)Nc3ncnn32)cc1OC (centres undefined)	.	0.8	.	.	.	.	.	.	.	.
Cc1c(C)n(CC(O)CN2CCN(C)CC2)c2ccccc12 (centres undefined)	.	.	.	.	.	.	/	/	/	/
Cc1c(OC(C)C(=O)NCCCn2ccnc2)ccc2c3c(c(=O)oc12)CCC3 (centres undefined)	.	.	.	.	.	.	/	/	/	/
Cc1ccccc1-n1nc(C)c2cc(C(=O)N3CCOCC3)sc21	.	.	.	.	.	.	/	/	/	/
COc1ccc(OCc2cc(C(=O)NC(C)Cc3ccccn3)no2)c(Cl)c1 (centres undefined)	.	1.6	.	.	.	.	.	.	.	.
CCOc1c(Br)cc(CNc2ccc3c(c2)OCCO3)cc1OC	.	.	.	.	.	.	/	/	/	/
N#Cc1nc(N2CCCCC2)nc(N2CCOCC2)n1	.	.	.	.	.	.	/	/	/	/
Cn1nnnc1SCC(=O)Nc1ccccc1[N+](=O)[O-]	.	.	.	.	.	.	/	/	/	/
CN(c1ccccc1)c1ccc(/C=C(\C#N)c2nnc3n2CCCCC3)cc1[N+](=O)[O-]	.	16.4	.	.	.	.	.	.	.	.
Nc1ccc2nc(-c3cccc(-c4nc5ccc(N)cc5[nH]4)c3)[nH]c2c1	.	2.1	.	.	.	.	.	.	.	.
Cc1ccc2c(c1)CCCN2C(=O)CCc1nc2ccccc2c(=O)[nH]1	.	.	.	.	.	.	/	/	/	/
CCCc1[nH]n(-c2ccc([N+](=O)[O-])cc2)c(=O)c1C=NCCc1ccc(OC)c(OC)c1	.	0.8	.	.	.	.	.	.	.	.
O=C(COC(=O)CC1CCCC1)Nc1ccccc1[N+](=O)[O-]	.	0.9	.	.	.	.	.	.	.	.
Cc1ccc(-n2c(Cc3cccs3)nnc2SCC(=O)Nc2ccc(S(N)(=O)=O)cc2)cc1	.	.	.	.	.	.	/	/	/	/
O=C(COC(=O)c1ccncc1)Nc1cc(Cl)c(Cl)cc1Cl	/	0.8	/	/	/	/	/	/	/	/
CC1(C(=O)NS(=O)(=O)c2ccc(F)cc2F)CCN1C(=O)Cc1ccccc1 (centres undefined)	.	/	.	.	.	.	/	/	/	/
CCN(CC)CCNC(=O)c1ccc(NC(=O)c2cccc(-n3cnnn3)c2)cc1	.	.	.	.	.	.	/	/	/	/
N#CC(C#N)=C1C=C2C=C(N3CCCCCC3)CCC2CC1 (centres undefined)	.	/	.	.	.	.	258	.	271	.
